The text below walks through data of PubChem BioAssay AID720707 (National Center for Advancing Translational Sciences (NCATS), 2013).

The campaign covered roughly 360,000 compounds. About 270 (0.075%) were called active. Only a selection was taken, and actives are over-represented in it overall. Values without a mark were called inactive. Calls come from the whole dose curve; as a rule, active = well fitted activation curve with a large enough effect; inconclusive = small, poorly fitted or top-dose-only effect; inactive = no such curve, though single readings can be large or run the other way.
Potency is the fitted concentration of half-maximal effect.

Rap guanine nucleotide exchange factor 3 (Homo sapiens), sequence (O95398 whole entry, looked up): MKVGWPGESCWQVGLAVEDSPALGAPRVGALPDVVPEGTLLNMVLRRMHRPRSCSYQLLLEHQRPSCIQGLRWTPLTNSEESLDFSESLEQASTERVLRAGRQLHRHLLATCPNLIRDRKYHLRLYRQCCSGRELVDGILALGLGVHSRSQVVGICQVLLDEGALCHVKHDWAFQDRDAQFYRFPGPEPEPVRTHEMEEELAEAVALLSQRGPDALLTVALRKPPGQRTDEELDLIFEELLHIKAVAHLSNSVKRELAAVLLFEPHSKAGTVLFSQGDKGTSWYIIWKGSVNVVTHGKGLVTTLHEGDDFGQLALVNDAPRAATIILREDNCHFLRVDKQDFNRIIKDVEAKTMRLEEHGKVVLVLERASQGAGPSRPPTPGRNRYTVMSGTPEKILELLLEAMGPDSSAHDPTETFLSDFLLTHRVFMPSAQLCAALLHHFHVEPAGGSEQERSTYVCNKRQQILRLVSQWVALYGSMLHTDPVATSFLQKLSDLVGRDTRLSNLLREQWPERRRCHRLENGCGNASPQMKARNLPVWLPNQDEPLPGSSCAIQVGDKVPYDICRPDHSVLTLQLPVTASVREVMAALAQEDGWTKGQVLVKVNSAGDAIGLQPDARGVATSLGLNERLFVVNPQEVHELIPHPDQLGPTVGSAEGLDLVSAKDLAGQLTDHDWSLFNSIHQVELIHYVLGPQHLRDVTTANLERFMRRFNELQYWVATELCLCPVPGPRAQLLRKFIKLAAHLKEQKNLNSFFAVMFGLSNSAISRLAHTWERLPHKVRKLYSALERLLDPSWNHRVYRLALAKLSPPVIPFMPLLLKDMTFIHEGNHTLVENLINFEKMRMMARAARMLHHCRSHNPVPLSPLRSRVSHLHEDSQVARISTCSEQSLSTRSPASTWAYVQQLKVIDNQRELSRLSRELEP

The target of the experiment is Rap guanine nucleotide exchange factor 3 (Homo sapiens) (UniProt O95398). Kind of experiment: qHTS for Agonist of cAMP-regulated guanine nucleotide exchange factor 3 (EPAC1): primary screen. Note: nearly all actives have a fitted effect of over 60% in size. Conditions: biochemical assay; series mostly up to 154 µM; activation: at the top concentration. From the text:
In multi-cellular eukaryotic organisms, the effects of cAMP are transduced by two ubiquitously-expressed intracellular cAMP receptors, the classic protein kinase A/cAMP-dependent protein kinase (PKA/cAPK) and the more recently discovered exchange protein directly activated by cAMP/cAMP-regulated guanine nucleotide exchange factor (EPAC/cAMP-GEF). Both PKA and EPAC are ubiquitously expressed in all tissues, and an increase in intracellular cAMP levels will lead to the activation of both PKA and EPAC. Therefore, careful dissections of the individual role and relative contribution of EPAC and PKA within the overall cAMP signaling in various model systems are critical for further elucidating the mechanism of cAMP signaling. To date no EPAC-specific antagonists and agonist, as well as isoform-specific agonists have been reported, and developing EPAC-specific pharmacological probes to determine the physiological functions that EPAC play in the overall cAMP-mediated signaling remains a major challenge within the research field. Furthermore, identified regulators of EPAC may lead to new mechanism-based therapeutic strategies specifically targeting the EPAC / cAMP-signaling components as EPAC has been implicated to play important roles in major human pathological conditions such as diabetes, heart disease, and cancer.
This qHTS will be used to screen the Molecular Libraries Small Molecule Repository (MLSMR) as a concentration-titration series using the NCGC unique quantitative screening (qHTS) platform to find activators for EPAC1. In addition, this assay will also be used as a counterscreen for the EPAC2 qHTS. This fluorescent based assay is developed and validated for EPAC1 that measures exchange using EPAC effector Rap1 complex with BODIPY-GDP, a GDP analog with a tethered fluorophores. Activators are identified by monitoring the change in fluorescence signal as the exchanged free BODIPY-GDP has a reduced fluorescence compared to Rap1-bound BODIPY-GDP. Increase in signal (activation) is the desired outcome for the EPAC1 agonist while no activity in this assay is desired for the EPAC2 agonist counterscreen.
[1] de Rooij, J., Zwartkruis, F. J., Verheijen, M. H., Cool, R. H., Nijman, S. M., Wittinghofer, A., and Bos, J.L. (1998) Nature 396, 474-477
NIH Chemical Genomics Center [NCGC]
NIH Molecular Libraries Probe Centers Network [MLPCN]
Assay Submitter (PI): Xiaodong Cheng, The University of Texas Medical Branch
Briefly, three uL of reagents (100 nM EPAC1, 250 nM RAP1B-BODIPY-GDP, 50 uM GDP) were dispensed into a 1536-well Greiner black solid-bottom medium binding assay plate. Controls and test compounds (23 nL) were transferred to the plate via a Kalypsys pin tool equipped with a 1536-pin array. The plates were centrifuged at 1,000 rpm for 15 seconds followed by 5 minute incubation at room temperature. The assay plates were read at 5 minute intervals for 30 minutes in the ViewLux plate reader using 480nm excitation and 540nm emission filters. The results were normalized to the agonist positive control of 6.5 mM cAMP.
A general note: Quantitative high-throughput screening tests each substance at several concentrations.
Consider `CC(=O)c1c(C)[nH]c(C(=O)OCC(=O)Nc2sc3c(c2C#N)CCCC3)c1C`, for which the “activation” value was 9.31%.
Regarding `Cn1c(NC(=O)c2ccco2)c(-c2ccccc2Cl)c(=O)c2ccccc21`, the “activation” value was -0.86%.
As for `Cc1ccc(NC(=O)CCC(=O)N2CCC(c3ccccc3)=N2)cc1S(=O)(=O)N1CCCCC1`, the “activation” value was 2.62%.
The same measure, in the same setting: as for `CC(C)(C)n1nnnc1C(c1ccccc1F)N1CCN(C(=O)c2ccco2)CC1` (stereo not given), the figure is 1.91%.
With `COCCN1C(=O)c2oc3c(C)cc(C)cc3c(=O)c2C1c1cccc(O)c1` (stereo not given), the “activation” value was 20.3%.
On to `Cc1n[nH]c(=O)c2c1nnn2Cc1ccc(F)cc1`, for which the “activation” value is 9.7%.
For `CN(CC(O)COc1ccc(S(=O)(=O)N2CCOCC2)cc1Cl)C1CCCCC1` (stereo not given), the “activation” value is 7.39%.
Still for that read-out and setting: as for `CC(=O)c1cccc(NC(=O)N2CCCC2C(=O)NCCC(C)C)c1` (stereo not given), the figure is 0.342%; as for `Cc1ccc(S(=O)(=O)N2CCCCC2)cc1C(=O)N(C)CC(=O)Nc1cccc(F)c1`, -1.63%; as for `COCC(C)n1c(C)cc(C(=O)CSc2cc(C)c3ccccc3n2)c1C` (stereo not given), 15.4%.
Same read-out and setting: as for `CCNC(=O)c1cnn(-c2ccccc2)c1-c1ccccc1`, the figure is 6.35%; as for `CO/N=C/c1cn(-c2ccc(Cl)cc2)nn1`, 6.91%.
On to `CS(=O)(=O)N1CCc2cc(C(=O)Nc3ccccc3Br)ccc21`, for which the “activation” value is 4.31%.
Still for that read-out and setting: as for `COc1cncc(-c2cnc3sc(NCCc4ccccn4)nn23)c1`, the figure is 2.99%; as for `CC(=O)Oc1ccc(Cn2c(C)c(C(=O)NCc3ccc(C#N)cc3)sc2=O)cc1`, 4.44%.
Consider `O=S(=O)(c1ccccc1)c1nc(Cc2ccccc2)oc1N1CCOCC1`, for which the “activation” value is -0.0652%.
`CCCc1ccc(OCC(O)CN2CCN(CCO)CC2)cc1` (stereo not given): the “activation” value was 11%.
Take `CCOC(=O)c1cnn2c(SC)ncnc12`: the “activation” value was 8.61%.
For `Cc1ccccc1NC(=O)C1CCCN(C(=O)NCc2ccccc2)C1` (stereo not given), the “activation” value is -0.75%.
Turning to `OCCN1CCOCCOCCN(CCO)CCN(CCO)CC1`, the “activation” value was 1.4%.
For `CCN1C(=NCc2ccc(OC)cc2)N[C@@H](CCc2ccccc2)[C@H](C(=O)NCc2ccc(OC)cc2)[C@H]1C`, the “activation” value was -8.48%.
Regarding `C=CCN(CC=C)C(=O)COC(=O)c1n[nH]c2ccccc12`, the “activation” value is 6.61%.
For the compound `Cc1ccc(Cl)cc1NC(=O)COC(=O)CC(C)(C)C`, the “activation” value was 2.13%.
Turning to `O=C1CCC(C(=O)N2CCN(c3ccccc3Cl)CC2)CN1CC1CCCCC1` (stereo not given), the “activation” value is -2.26%.
Turning to `Oc1ccc2ccc3cccc[n+]3c2c1`, the Potency was 89.1 µM (active).
For `CN(CC(=O)Nc1ccccc1[N+](=O)[O-])Cc1ccc(Br)cc1`, the “activation” value is -0.157%.
Regarding `CCN(CC)S(=O)(=O)c1cc([N+](=O)[O-])ccc1NNC(=O)Nc1ccccc1`, the “activation” value is 17%.
On to `O=C(C1=C(O)C(=O)N(CCOCCO)C1c1ccccn1)c1cccs1` (stereo not given), for which the “activation” value is 1.34%.
On to `O=C(Nc1cc2c3c(c1)CC(=O)N3CCC2)c1ccccc1F`, for which the “activation” value was -3.25%.
For the compound `Cc1noc(C)c1CSCC(=O)Nc1ccc(Br)cc1Cl`, the “activation” value is 0.706%.
`COc1ccc(OC)c(NC(=O)c2cc(-c3cc(F)ccc3OCC3CCCO3)n[nH]2)c1` (stereo not given): the “activation” value is -2.63%.
Turning to `Cc1ccccc1N1C(=O)C2ON(c3ccccc3)C(c3ccncc3)C2C1=O` (stereo not given), the “activation” value was 14.8%.
Turning to `C/C=C/c1ccc(OCC(=O)NNC(=O)CN(C)S(=O)(=O)c2ccc(C)cc2)c(OC)c1`, the “activation” value is -1.47%.
Turning to `CCCC(=O)OCC(=O)Nc1cc(Cl)ccc1[N+](=O)[O-]`, the “activation” value is 2.31%.
With `COc1ccc(NC(=O)NCCN2CCN(c3ccc(C)cc3)CC2)c(Cl)c1`, the “activation” value is -6.15%.
As to `Cc1cc2nc3c(=O)n(Cc4ccccc4)c(=O)[nH]c3nc2cc1N`, the Potency was 100 µM (active).
With `COc1cccc(C(=O)N2CCC(n3nccc3NC(=O)C3CCOC3)CC2)c1` (stereo not given), the “activation” value is 7.16%.
Turning to `CN1CCN(Cc2nc3c(c(=O)n(C)c(=O)n3C)n2Cc2cccc3ccccc23)CC1`, the “activation” value is -10.8%.
On the same count and under the same terms, as for `Cc1ccc(C(C)C)c(OCc2nnc(SCC(=O)Nc3nccs3)n2C)c1`, the figure is -4.53%.
Regarding `O=C(NC(C(=O)NCCN1CCOCC1)C12CC3CC(CC(C3)C1)C2)C1CCCCC1` (stereo not given), the “activation” value is -4.95%.
